From PubChem BioAssay AID1508602 (The Scripps Research Institute Molecular Screening Center, 2020)
About 6,800 (1%) of roughly 650,000 compounds were called active. What follows is part of a selection rich in actives, with near analogues and random picks from the rest. Unmarked numbers belong to inactive results. Rule as the data show it: active = activation above about 4.9%; inactive = the rest.

These molecules were tested against G-protein coupled receptor 151 (Homo sapiens) (UniProt Q8TDV0) (assay: activators of human GPR151, primary screen, cell-based, PathHunter beta-arrestin, luminescence (AID 1508602;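 also: 0% = median of compound wells and 100% = cells with positive control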)). Settings: PathHunter beta-arrestin GPR151 cells, at 11.2 µM, active compounds read high.
Sequence of G-protein coupled receptor 151 (Homo sapiens) (Q8TDV0 whole entry, looked up): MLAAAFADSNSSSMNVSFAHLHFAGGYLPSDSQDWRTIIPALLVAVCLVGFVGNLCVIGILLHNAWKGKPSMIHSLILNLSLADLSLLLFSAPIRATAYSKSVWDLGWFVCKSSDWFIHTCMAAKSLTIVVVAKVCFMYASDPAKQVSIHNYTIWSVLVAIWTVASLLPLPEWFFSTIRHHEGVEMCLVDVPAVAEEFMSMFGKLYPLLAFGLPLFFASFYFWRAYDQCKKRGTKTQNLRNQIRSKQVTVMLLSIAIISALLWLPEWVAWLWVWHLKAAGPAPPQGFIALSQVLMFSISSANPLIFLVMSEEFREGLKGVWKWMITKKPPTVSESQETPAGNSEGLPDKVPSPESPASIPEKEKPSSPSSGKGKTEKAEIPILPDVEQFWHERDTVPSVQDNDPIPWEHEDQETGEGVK

| SMILES | activation |
| --- | --- |
| COc1cc([N+](=O)[O-])ccc1NC(=O)C1CCCC1 | 0.251% |
| COc1cc(/C=C2/NC(=O)N(Cc3ccc(Br)cc3)C2=O)ccc1O | -0.481% |
| CCc1ccc(S(=O)(=O)NCc2csc(-c3ccccc3)n2)cc1 | -1.08% |
| COc1cc(NC(=O)CSc2ncccc2-c2nc3ccccc3[nH]2)cc(OC)c1 | -2.5% |
| c1ccc(-c2ccccc2OCCCCNCCN2CCOCC2)cc1 | 0.194% |
| Nc1cccc(-c2ncc(C(=O)NC3CC3)s2)c1 | -0.0842% |
| CC(C)NC(=O)/C=C/c1ccccc1Cl | 5.07% (active) |
| Cc1nn(C)c(C)c1-c1nc2c(NCCO)ncnc2n1C(C)C | -0.731% |
| COCCn1c(C)cc(C(=O)COC(=O)C2COc3ccccc3O2)c1C (stereo not drawn) | 0.229% |
| COc1ccc(CN(N=Nc2nonc2C)c2nonc2C)cc1 | -0.147% |
| COc1ccc(CNC(=O)CSc2nnnn2C2CCCCC2)cc1 | -1.28% |
| CC(C)c1ccc(NC(=O)/C=C/c2ccccc2Cl)cc1 | 1.13% |
| CC(=O)NC(CC(=O)O)c1ccc(F)cc1 (stereo not drawn) | 6.23% (active) |
| CC(C)Oc1ccc(C(=O)Nc2sc3c(c2C(N)=O)CCCC3)cc1 | -0.378% |
| COC(=O)C1(C)NC(c2ccc(C)cc2)C2C(=O)N(c3ccc(F)cc3)C(=O)C21 (stereo not drawn) | -0.111% |
| O=C(CCN1CCN(C/C=C/c2ccccc2)CC1)Nc1ccc(Br)cc1 | 1.05% |
| Cc1ncc(CO)c(/C=N/NC(=O)c2cc3c(s2)CCC(C)C3)c1O (stereo not drawn) | -0.38% |
| COc1cc(Cl)c(C)cc1NC(=O)Cn1cnc2sc(C)c(C)c2c1=O | 0.0902% |
| COCCN1C(=O)CC(CC(=O)N2CCN(C)C[C@@H]2C(C)C)(c2cccc(OC)c2)C1=O (stereo partly drawn) | 1.08% |
| Oc1ccc(-c2n[nH]c(=S)o2)cc1 | -2.2% |

| SMILES | activation |
| --- | --- |
| Cc1ccc(NC(=O)CCn2c(=O)oc3ccccc32)cc1Cl | 10.6% (active) |
| O=C(C(Cc1ccccc1)N1C(=O)C2C3c4ccccc4C(c4ccccc43)C2C1=O)N1CCOCC1 (stereo not drawn) | 6.8% (active) |
| Cc1cccc(NC(=O)CSc2ncn[nH]2)c1 | -0.535% |
| COc1ccccc1/C=C/CN1CCNC(=O)C1CC(=O)NC1CC1 (stereo not drawn) | -1.56% |
| Cc1ccc(Cl)cc1NC(=O)C1CC(=O)c2ccccc21 (stereo not drawn) | 0.739% |
| CC1Cc2ccccc2N1S(=O)(=O)c1nnc(NC(=O)c2ccc(F)cc2)s1 (stereo not drawn) | -0.611% |
| Cc1ccccc1-c1nc(SCC(=O)NCCc2ccccc2)c2c(=O)n(C)c(=O)n(C)c2n1 | -0.395% |
| CCOC(=O)C1=C(N)OC2=C(C(=O)CC(C)(C)C2)C1c1cc(OC)ccc1F (stereo not drawn) | -1.02% |
| Cc1ccccc1NC(=O)CSc1nnc(NC(=O)CCc2ccccc2)s1 | -0.763% |
| NC(=O)C1CCN(C(=O)c2ccc(-c3ccccc3)cc2)CC1 | 5.25% (active) |
| CN(C)CCNC(=O)C(=O)NCC1OCCCN1S(=O)(=O)c1ccc(F)cc1 (stereo not drawn) | -0.149% |
| CCOc1ccc(S(=O)(=O)N2CCN(c3ncccn3)CC2)c2cccnc12 | 3.78% |
| CCc1ccc(S(=O)(=O)NCCOc2cc(N3CCOCC3)ncn2)cc1 | 5.88% (active) |
| CCn1c(NCc2ccccc2OC)nc2ccccc21 | -0.109% |
| CCNc1nc(NC(C)C)nc(OCCOC(=O)c2ccccc2)n1 | 1.89% |
| Cn1c2ccccc2c2nnc(SCC(=O)Nc3ccc(NC(=O)C4CC4)cc3)nc21 | 7.08% (active) |
| Cc1cccc(NC(=S)N(CCCN2CCCC(C)C2)Cc2cccs2)c1 (stereo not drawn) | 2.67% |
| Cc1ccc(Cl)cc1NC(=O)CSc1nnc(-c2ccc(N)cc2)n1C | 0.746% |
| CCCCSc1nc2sc3c(c2c(=O)n1-c1ccc(OC)cc1)CCCC3 | 0.438% |
| COc1ccc(C(=O)N2CCC(C(N)=O)CC2)cc1OC | 1.14% |

| SMILES | activation |
| --- | --- |
| Cc1cccnc1-c1ccc2c(c1)CC(CNC(=O)[C@@H]1CCC(=O)N1)O2 (stereo partly drawn) | 0.168% |
| Cc1cc(=O)[nH]c(SCC(=O)Nc2cccc3ccccc23)n1 | 15.8% (active) |
| O=C1c2cccnc2C(=O)N1CCc1ccc(S(=O)(=O)N2CCCc3ccccc32)cc1 | -2.73% |
| CCc1ccc(NC(=O)CN2C(=O)CSC(C)C2=O)cc1 (stereo not drawn) | -0.109% |
| CCOc1ccc(C(=O)Nc2ccccc2I)cc1[N+](=O)[O-] | 2.03% |
| OCCn1c(SCCSc2nc3ccccc3n2CCO)nc2ccccc21 | -0.408% |
| O=[N+]([O-])c1ccc(Nc2nc(Cl)nc(NCCN3CCOCC3)n2)cc1 | 3.01% |
| O=C(NNC(=S)NC(=O)c1ccccc1[N+](=O)[O-])c1ccc(O)cc1 | -0.124% |
| COc1cc(C2C(C(=O)Nc3ccccn3)=C(C)NC3=C2C(=O)CCC3)cc(OC)c1OC (stereo not drawn) | 0.722% |
| COc1ccccc1N1CCN(CCNC(=O)c2ccc(F)cc2)CC1 | -2.55% |
| CCOC(=O)C1=C(C)N=c2s/c(=C\c3cccc(OC)c3OCC)c(=O)n2C1c1ccccc1OC(C)C (stereo not drawn) | 2.86% |
| O=C(N/N=C\C=C\c1ccccc1)c1ccccn1 | 8.89% (active) |
| CCOC(=O)C(=O)NCC1COc2ccccc2O1 (stereo not drawn) | 0.866% |
| CCCOc1ccc([N+](=O)[O-])cc1C=C1C(=O)NC(=O)NC1=O | 5.32% (active) |
| Cc1ccc(C2=NC(c3ccc(F)cc3)NC(c3cc(Cl)ccc3O)C2)cc1 (stereo not drawn) | 1.41% |
| CC1(C)Oc2ccc(C(=O)N3CCOCC3)cc2N(CC(=O)Nc2ccccc2)C1=O | -0.343% |
| C=CCc1cc(C)ccc1OCCCn1ccnc1 | 2.6% |
| c1ccc(-n2nnnc2NC2CCCCCC2)cc1 | -0.96% |
